Screening data: PubChem BioAssay, National Center for Advancing Translational Sciences (NCATS)
In the library only some 10% were active in any assay of this set; here they are far more common.
MCF10A rereplic = A quantitative high throughput screen for small molecules that induce DNA re-replication in MCF 10a normal breast cells. Potency, µM (titrated, usually from 46.1 µM), usual class: activators. 350,000 compounds, 2.9% hits. MCF 10A DNA re-replication, Hoechst nuclear intensity, 48 h. AID 624296, 2012; also: nearly all actives have a fitted effect of over 50% in size
RORg inh = qHTS for inhibitors of ROR gamma transcriptional activity; Nuclear receptor ROR-gamma (Mus musculus), P51450; Drosophila S2 Gal4-RORgamma UAS-luciferase reporter, 20 h; Potency, µM (titrated, usually from 53.6 µM), hits mostly inhibitors; 310,000 compounds, 5.4% hits; also: nearly all actives have a fitted effect of over 60% in size
Target sequence (P51450 whole entry, looked up, the tested form may be a part): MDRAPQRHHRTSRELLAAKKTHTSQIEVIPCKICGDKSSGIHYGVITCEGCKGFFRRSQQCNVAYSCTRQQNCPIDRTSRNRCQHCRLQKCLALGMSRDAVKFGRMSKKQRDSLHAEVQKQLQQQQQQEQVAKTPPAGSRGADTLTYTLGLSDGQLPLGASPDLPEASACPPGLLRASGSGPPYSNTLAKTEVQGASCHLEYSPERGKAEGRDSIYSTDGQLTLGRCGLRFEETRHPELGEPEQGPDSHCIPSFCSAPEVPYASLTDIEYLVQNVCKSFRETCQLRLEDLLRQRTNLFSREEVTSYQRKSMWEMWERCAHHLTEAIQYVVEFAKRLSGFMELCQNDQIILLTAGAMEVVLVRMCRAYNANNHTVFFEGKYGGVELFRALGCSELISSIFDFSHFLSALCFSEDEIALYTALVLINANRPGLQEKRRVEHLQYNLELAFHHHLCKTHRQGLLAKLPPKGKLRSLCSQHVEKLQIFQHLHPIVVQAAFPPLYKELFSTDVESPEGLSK
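Stable Schneider cell line, Gal4 DNA-binding domain fused to ROR gamma, UAS-luciferase. Cmpd 1 hr RT → CuSO4 700 uM final → 20 hr RT → luciferase reagent 10 min → luminescence.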
KB-V1 cytotox = qHTS assay for MDR1-selective chemotherapeutics: Primary screen using the drug-selected MDR subline cells KB-V1. KB-V1 MDR cells viability, CellTiter-Glo, 72 h. Potency, µM (highest dose often 46.1 µM), actives largely listed as cytotoxic. 400,000 compounds, 3.4% hits. AID 1347076, 2019; also: nearly all actives have a fitted effect of over 60% in size
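KB-V1 cells (P-gp-expressing MDR subline of KB-3-1) in phenol-red-free DMEM with 10% FBS were exposed to library compounds over a concentration series for 72 h at 37 degrees C. Viability read by CellTiter-Glo luminescence; concentration-effect curves fitted after normalization.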
SW480 rerep = A quantitative high throughput screen for small molecules that induce DNA re-replication in SW480 colon adenocarcinoma cells; SW480 DNA re-replication, Hoechst DNA content imaging, 48 h; 340,000 compounds, 1.8% hits; AID 624297, 2012; Potency, µM (titrated, usually from 46.1 µM), actives largely listed as activators; also: nearly all actives have a fitted effect of over 55% in size
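Per well, 250 cells were exposed to pinned compound for 48 hr. Nuclear DNA was visualised with Hoechst (40 min, 37 C) and total object intensity recorded by fluorescence scanning.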
VP16 counter = VP16 counterscreen qHTS for inhibitors of ROR gamma transcriptional activity. Drosophila S2 Gal4-VP16 UAS-luciferase, luminescence, 20 h. Potency, µM (highest dose often 53.6 µM), usual class: inhibitors. 310,000 compounds, 3.5% hits. AID 2546, 2010;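 also: Gal4-VP16 expression switched on by copper sulfate through the metallothionein promoter; nearly all actives have a fitted effect of over 50% in size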
KB-3-1 cytotox = qHTS assay for MDR1-selective chemotherapeutics: Primary screen using the parental adenocarcinoma cell KB-3-1 | Potency, µM (top dose mostly 46.1 µM), actives largely listed as cytotoxic | KB-3-1 viability, CellTiter-Glo ATP luminescence, 72 h | AID 1347075, 2019 | 400,000 compounds, 1.4% hits; also: nearly all actives have a fitted effect of over 60% in size
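Using CellTiter-Glo luminescence, growth of non-resistant KB-3-1 adenocarcinoma cells is assessed 72 h after pin-tool compound addition at 37 °C. Normalized responses across the concentration series yield fitted curves.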
Large screens that a line does not name were inactive. Calls follow the shape of the dose curve; as a rule, active = well fitted curve in the direction sought with a large enough effect; inconclusive = small, poorly fitted or top-dose-only effect, or another doubt; inactive = no such curve, though single readings can be large; an effect the other way counts as inactive or inconclusive.

CC(=O)c1cc(NC(=O)c2ccc([N+](=O)[O-])cc2)c(=O)oc1C	MCF10A rereplic 16µM, RORg inh inconclusive, VP16 counter inconclusive
CCOC(=O)c1ccccc1OCc1cc(/C=N/NC(=O)c2ccncc2)ccc1OC	RORg inh inconclusive
Cc1ccc(C(=O)Nc2ccccc2C(=O)OCc2cc(=O)n3nc(C4CC4)sc3n2)cc1	KB-V1 cytotox inconclusive (no result: MCF10A rereplic, RORg inh, SW480 rerep, VP16 counter)
Cc1ccc(NC(=O)CSc2nc3ccccc3nc2N2CCCC2)cc1	KB-V1 cytotox inconclusive, KB-3-1 cytotox 18.4µM
O=C(c1cc(-c2ccc(Cl)c(Cl)c2)on1)N1CCOCC1	none
CC(=O)c1ccc(N/N=C(/C(N)=O)C2=NC(C)(C)Cc3ccccc32)cc1	MCF10A rereplic inconclusive, RORg inh inconclusive, KB-V1 cytotox 12µM, SW480 rerep inconclusive, VP16 counter inconclusive
Cc1nn2c(-c3ccccc3)nnc2c2ccccc12	KB-V1 cytotox 5.8µM, KB-3-1 cytotox inconclusive
CCC(=O)c1cn(CC(=O)Nc2cccc(C)c2C)c2ccccc12	none
COc1nc(Nc2ccc(OC)c(Cl)c2)nc(OC)n1	KB-V1 cytotox 18µM, KB-3-1 cytotox inconclusive (no result: VP16 counter)
O=C(N/N=C/c1cc([N+](=O)[O-])ccc1Cl)c1cnccn1	MCF10A rereplic inconclusive, SW480 rerep 5.2µM, KB-3-1 cytotox 2.6µM
CCc1ccccc1-n1c2c(cc(-c3nc(-c4ccc(Cl)cc4)cs3)c1=O)C(=O)CC(C)(C)C2	none (no result: MCF10A rereplic, RORg inh, SW480 rerep, VP16 counter)
COc1ccc(C(OC(=O)c2ccco2)C(=O)NC2CCCCC2)cc1 (stereo not given)	none
O=C(NC1CCCC1)C1c2ccccc2OCC(=O)N1C1CC1 (stereo not given)	none (no result: MCF10A rereplic, RORg inh, SW480 rerep, VP16 counter)
CCOC(=O)c1cccc(NC(=O)CCn2nc(C)c3c(C)n(-c4ccccc4)nc3c2=O)c1	none (no result: MCF10A rereplic, RORg inh, SW480 rerep, VP16 counter)
S=c1[nH]nc(CSCCOc2ccc(Cl)cc2Cl)o1	RORg inh 3.98µM, KB-V1 cytotox inconclusive, VP16 counter 3.16µM
CCOc1ccc(NC(=O)C2CC(=O)NC(=Nc3ccc(Cl)c(Cl)c3)S2)cc1 (stereo not given)	none (no result: MCF10A rereplic, RORg inh, SW480 rerep, VP16 counter)
Cc1c(C(=O)N2CCOCC2)sc(NC(=O)CCl)c1C#N	MCF10A rereplic inconclusive, RORg inh 13µM, VP16 counter inconclusive, KB-3-1 cytotox inconclusive
COc1ccc(CCNC(=O)c2csc3c2CCCC3)cc1	KB-V1 cytotox inconclusive
COc1cnc(-c2cccc(C(F)(F)F)c2)c(NC(=O)c2cc3ccccc3s2)n1	none (no result: MCF10A rereplic, RORg inh, SW480 rerep, VP16 counter)
COc1cccc(NC(=S)NCc2ccccc2)c1	RORg inh 10µM, VP16 counter 8.91µM
Cc1ccccc1N1CC(O)(c2cccs2)[N+]2=C1CCCC2 (stereo not given)	MCF10A rereplic inconclusive
CCN(CCCn1c(=S)[nH]c2ncccc2c1=O)c1ccccc1	RORg inh 1.4µM, VP16 counter 4µM
Cc1ccc(NC(=S)NNC(=S)Nc2ccc(C)cc2)cc1	KB-V1 cytotox inconclusive, KB-3-1 cytotox 3.7µM (no result: RORg inh, VP16 counter)
O=C(N/N=C/c1cccs1)c1ccc(NC(=O)c2ccccc2Cl)cc1	RORg inh 10µM, VP16 counter inconclusive
CC(=O)C1=C(C)N(Cc2ccccc2)C(=O)N[C@H]1CCc1ccccc1	MCF10A rereplic inconclusive, RORg inh inconclusive, VP16 counter inconclusive
CC(NC(=O)C1CCCN1C(=O)OC(C)(C)C)C(=O)OCc1ccccc1 (stereo not given)	none (no result: MCF10A rereplic, RORg inh, SW480 rerep, VP16 counter)
O=C1CC(c2cccc([N+](=O)[O-])c2)c2ccc3ccccc3c2N1 (stereo not given)	KB-V1 cytotox 13µM
Cc1nn(C)c2c1c(C(F)(F)F)cc(=O)n2C(C)C(=O)NCc1ccccc1 (stereo not given)	none (no result: MCF10A rereplic, RORg inh, SW480 rerep, VP16 counter)
Cc1ccc(Cn2c(CCNC(=O)C(C)C)nc3ccccc32)cc1	none (no result: MCF10A rereplic, RORg inh, SW480 rerep, VP16 counter)
C=Cc1ccc(Cn2c(C(=O)O)c(CNCCc3ccccc3)c3ccc(C)cc32)cc1	none (no result: MCF10A rereplic, RORg inh, SW480 rerep, VP16 counter)
COc1ccc(NC(=S)NCc2cccs2)cc1OC	RORg inh 12.6µM
COc1ccc(-c2c(C)nn(Cc3ccccc3)c2N)cc1	KB-V1 cytotox 21µM
CCn1c(COc2ccc(C)cc2)nnc1SCc1nc2ccccc2[nH]1	RORg inh 13µM, KB-V1 cytotox 2.6µM, VP16 counter inconclusive
CC/C(=N\NC(=O)CCC(=O)NCc1ccccc1)c1ccc(O)cc1	MCF10A rereplic inconclusive, SW480 rerep inconclusive, KB-3-1 cytotox 3.3µM
CSc1nc(-c2ccccc2)nc(NC(=O)c2ccccc2)c1C(C)=O	none
Cc1ccc2nc(NCCN)c3ncc(C)n3c2c1	VP16 counter inconclusive (no result: MCF10A rereplic, KB-V1 cytotox, SW480 rerep, KB-3-1 cytotox)
COc1ccc(Cl)cc1NC(=S)NCc1cccs1	RORg inh 10µM, VP16 counter inconclusive
CC1Cc2ccccc2N1C(=O)CSc1nc2ccc(NC(=O)COc3ccccc3)cc2s1 (stereo not given)	none (no result: MCF10A rereplic, RORg inh, SW480 rerep, VP16 counter)
COc1cc(C2C(C#N)=C(N)Oc3cc(N)ccc32)cc(OC)c1OC (stereo not given)	MCF10A rereplic 1.16µM, KB-V1 cytotox inconclusive, SW480 rerep 1.16µM, KB-3-1 cytotox inconclusive
COc1ccc(Br)cc1/C=C/C(=O)NC(=S)Nc1ccc(CN2CCOCC2)cc1	RORg inh 1.78µM, VP16 counter 4.47µM
COc1cccc(NC(=S)N(CCc2c(C)[nH]c3ccccc23)Cc2cccs2)c1	RORg inh inconclusive, VP16 counter inconclusive, KB-3-1 cytotox inconclusive
Cc1ccc(C)c(NS(=O)(=O)c2ccc(OCC(=O)N3CCCC3)cc2)c1	KB-V1 cytotox 20.6µM
COc1ccc(NC(=O)C(c2ccc(C#N)cc2)n2c(=O)c(-c3cc4ccccc4[nH]3)nc3ccccc32)cc1 (stereo not given)	KB-V1 cytotox inconclusive (no result: MCF10A rereplic, RORg inh, SW480 rerep, VP16 counter)
CCOc1ccc(-c2nnc(SCC(=O)NCc3ccc(Cl)cc3)o2)cc1	none (no result: MCF10A rereplic, RORg inh, SW480 rerep, VP16 counter)
CCOc1ccc(-c2nc(C#N)c(NCCCOC)o2)cc1	none (no result: MCF10A rereplic, RORg inh, SW480 rerep, VP16 counter)
Cn1c(SCC(=O)N2CCCC2)nc2ccccc2c1=O	none
COc1ccc(CNC(=O)CS(=O)Cc2nc(-c3ccc(C)cc3)oc2C)cc1 (stereo not given)	RORg inh 12.6µM
C=CCNc1oc(/C=C/c2ccccc2)nc1C#N	MCF10A rereplic 8.2µM, RORg inh inconclusive, KB-V1 cytotox 18µM, SW480 rerep 21µM
COc1ccc(S(=O)(=O)NCCS(=O)(=O)N2CCN(c3ccccc3)CC2)cc1C	none (no result: MCF10A rereplic, RORg inh, SW480 rerep, VP16 counter)
COC(=O)c1ccc(-c2sc3nc(N4CCOCC4)c4c(c3c2N)CCCC4)o1	MCF10A rereplic inconclusive, SW480 rerep 0.63µM, KB-3-1 cytotox inconclusive
